# Results reported in PubChem BioAssay AID1159569 (Broad Institute, 2015).
# Entries with a potency or affinity are not part of this list. Records with an inconclusive call do not appear. Active and inactive are the calls of the source. The rule behind the calls is not given here.
# Assay: HepG2 cell cytotoxicity, dose response, cytotoxicity control, plate reader, dry powder samples (AID 1159569)
compound,measurement,value
OC[C@H]1Nc2ccc(C#Cc3cccnc3)cc2[C@H]2NCC[C@H]21,outcome,inactive
